In the supplement of paper PMC6555819:

Key:
Assay in all cases: PBM binding z-score (relative to random genomic background probes); higher = stronger binding; sequences stand for … in GC…GCGATTGACAGCGTAGAATGAAGG
[1] = system: FXR:RXRa (NR concentration 270 nM, RXRa partner concentration 90 nM)
Procedure, shortened: (§1)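 Custom Agilent 4×180K protein-binding microarrays carried double-stranded probes, each with a 34-nt variable region. These regions held direct-repeat seeds, single-nucleotide variants, half-site ablations and random human genomic background sequences. Ligand-free nuclear receptor dimers were incubated on the arrays for 1 h, antibodies against each partner (one per run) detected binding, and scanned fluorescence was regression-normalized. Binding z-scores take the random background probes as reference.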

[2] = system: LXRa:RXRa (NR concentration 270 nM, RXRa partner concentration 90 nM)
Procedure, shortened: as §1

[3] = system: LXRa homodimer (NR concentration 270 nM)
Procedure, shortened: as §1

[4] = system: LXRb:RXRa (NR concentration 270 nM, RXRa partner concentration 90 nM)
Procedure, shortened: as §1

[5] = system: LXRb homodimer (NR concentration 270 nM)
Procedure, shortened: as §1

[6] = system: PPARa:RXRa (NR concentration 270 nM, RXRa partner concentration 90 nM)
Procedure, shortened: as §1

[7] = system: PPARg:RXRa (NR concentration 180 nM, RXRa partner concentration 90 nM)
Procedure, shortened: as §1

[8] = system: PPARg:RXRa 270nM:90nM, anti-RXR (NR concentration 270 nM, RXRa partner concentration 90 nM)
Procedure, shortened: as §1

[9] = system: PPARg:RXRa 30nM:10nM, anti-RXR (NR concentration 30 nM, RXRa partner concentration 10 nM)
Procedure, shortened: as §1

[10] = system: PPARg:RXRa 90nM:30nM, anti-RXR (NR concentration 90 nM, RXRa partner concentration 30 nM)
Procedure, shortened: as §1

[11] = system: PPARg:RXRa DBDmut IVT, anti-RXR (DBD mutation: RXRa K156A/R161A, NR concentration 270 nM, RXRa partner concentration 90 nM)
Procedure, shortened: as §1

[12] = system: PPARg:RXRa IVT, anti-PPARg (NR concentration 270 nM, RXRa partner concentration 90 nM)
Procedure, shortened: as §1

[13] = system: PPARg DBDmut:RXRa IVT, anti-PPARg (DBD mutation: PPARg1 K132A/R137A, NR concentration 270 nM, RXRa partner concentration 90 nM)
Procedure, shortened: as §1

[14] = system: PPARg DBDmut IVT, anti-PPARg (DBD mutation: PPARg1 K132A/R137A, NR concentration 270 nM)
Procedure, shortened: as §1

[15] = system: PPARg homodimer (NR concentration 180 nM)
Procedure, shortened: as §1

[16] = system: PXR:RXRa (NR concentration 270 nM, RXRa partner concentration 90 nM)
Procedure, shortened: as §1

[17] = system: PXR homodimer (NR concentration 270 nM)
Procedure, shortened: as §1

[18] = system: RARa:RXR (NR concentration 270 nM, RXRa partner concentration 90 nM)
Procedure, shortened: as §1

[19] = system: RARa homodimer (NR concentration 270 nM)
Procedure, shortened: as §1

[20] = system: RARb:RXRa (NR concentration 270 nM, RXRa partner concentration 90 nM)
Procedure, shortened: as §1

| Sequence | PBM binding z-score [1] | PBM binding z-score [2] | PBM binding z-score [3] | PBM binding z-score [4] | PBM binding z-score [5] | PBM binding z-score [6] | PBM binding z-score [7] | PBM binding z-score [8] | PBM binding z-score [9] | PBM binding z-score [10] | PBM binding z-score [11] | PBM binding z-score [12] | PBM binding z-score [13] | PBM binding z-score [14] | PBM binding z-score [15] | PBM binding z-score [16] | PBM binding z-score [17] | PBM binding z-score [18] | PBM binding z-score [19] | PBM binding z-score [20] |
| --- | --- | --- | --- | --- | --- | --- | --- | --- | --- | --- | --- | --- | --- | --- | --- | --- | --- | --- | --- | --- |
| ACAGACAGGTGATGAAGCTAACTCAGGCTATCAT | -0.132 | -0.408 | -0.326 | -0.472 | -0.446 | -0.116 | 0.522 | -0.13 | -0.153 | -0.11 | -0.036 | -0.28 | 0.338 | 0.232 | 0.0494 | -0.231 | 0.283 | 0.275 | -0.315 | -0.112 |
| AGCCAAAGTTCAGGACGAGGTAACGTAAAGCACG | 4.33 | 3.71 | 1.39 | 1.94 | 0.134 | 3.22 | 3.24 | 3.54 | 0.828 | 2.74 | -0.0528 | 1.03 | -0.637 | -0.0617 | 1.29 | 2.65 | 0.942 | 2.64 | 0.246 | 4.33 |
| ATCTCTAGGTAAAGATAGTTCAGTAAATGCAAAT | 0.492 | 4.09 | 0.589 | 1.27 | 0.936 | 0.78 | 0.749 | 0.691 | 0.403 | 0.563 | 1.89 | 1.77 | 1.18 | 0.812 | 0.801 | 1.14 | 0.936 | 0.952 | 1.67 | 0.706 |
| ACAGACAGGTGAATGAAGGTAACTCAGCTGGACG | 0.255 | -0.0154 | -0.43 | -0.273 | -0.569 | 0.447 | 0.97 | 0.258 | 0.0803 | 0.0876 | 0.834 | 1.06 | 0.562 | -0.518 | -0.217 | -0.156 | -0.221 | 0.42 | -0.316 | 0.743 |
| ACTCGGAGGACAAGGGTCAGAGCTACGCCAGTGA | 2 | 1.9 | -0.11 | 1.6 | -0.535 | 3.37 | 4.49 | 4.83 | 2.75 | 4.25 | 0.222 | 1.88 | -0.0175 | 0.0941 | 1.36 | 1.93 | -0.342 | 2.63 | 0.214 | 3.29 |
| CCGAGTAGGTTATGGGGCATTAAGGCAACGGTGA | 0.273 | 0.355 | 0.112 | 0.489 | 0.086 | 1.94 | 3.57 | 4.37 | 2.35 | 3.99 | 3.03 | 3.54 | -0.853 | -0.637 | 1.15 | -0.0362 | -0.296 | 0.648 | 0.0185 | 0.818 |
| ATGTCTAGGTAACAAGTTCAGTGAAAGAGAGGAC | 0.658 | 0.774 | 0.395 | 0.727 | 0.845 | 1.28 | 1.06 | 1.07 | 0.33 | 1.12 | 2.05 | 2.17 | 1.24 | 0.999 | 0.836 | 1.69 | 1.68 | 0.876 | 0.818 | 1.56 |
| TCTTGTAGATCAACAGAGGTTAAGAAAGTGCGCT | 0.849 | 3.72 | 0.564 | 2.19 | -0.36 | 2.09 | 0.162 | 1.64 | 2.33 | 1.98 | 1.7 | 0.862 | 0.181 | 0.408 | 0.896 | 3.06 | 0.45 | 1.95 | 0.0806 | 1.18 |
| GTTGCTAGGTCAACTGATGGTCAGCTAAAGCTCG | 4.29 | 3.62 | 0.729 | 2.08 | 0.507 | 3.96 | 3.38 | 3.96 | 0.825 | 2.71 | 5.15 | 4.94 | 1.14 | -0.255 | 1.33 | 1.47 | -0.554 | 3.03 | -0.133 | 4.26 |
| CGTCATAGTTCAAGGTAACGTAACAGAAAGCAGC | 1.89 | 2.17 | 0.514 | 1.5 | 0.174 | 2.48 | 1.29 | 1.78 | 0.603 | 1.3 | 0.329 | 0.799 | 0.676 | 1.29 | 1.19 | 1.39 | 0.511 | 1.43 | 0.512 | 3.34 |
| ATATGGAGGTTATCGGGTCATTCAGTTTGCGCAT | 4.63 | 4.39 | 2.28 | 3.8 | 1.41 | 4.84 | 5.29 | 5 | 2.08 | 3.73 | 4.66 | 4.91 | 1.95 | 1.8 | 2.89 | 4.61 | 8.4 | 4.75 | 1.62 | 3.26 |
| CGACCGAGGGCATGAGTTGATAGCAAATGCCGAT | 0.304 | 0.28 | -0.485 | 0.286 | -0.854 | 0.989 | 0.738 | -0.153 | -0.657 | -0.438 | 0.432 | 0.376 | -0.421 | -0.612 | 0.0239 | 0.48 | -0.327 | 0.539 | -0.74 | 2.11 |
| CCGACTGGGGCCGAAAGGTTACCATACCATCCGG | 0.707 | 0.858 | -0.0944 | 1.08 | -1.22 | 2.02 | 1.09 | 1.84 | 0.177 | 1.26 | -0.423 | 0.138 | -1.16 | -1.62 | 0.848 | 1.29 | -0.286 | 1.78 | -0.324 | 2.01 |
| ACTCGGAGGACAAAGGTCATAGCTACGCCAGTGA | 6.1 | 5.52 | 4.19 | 4.73 | 0.856 | 6.18 | 8.47 | 7.15 | 6.46 | 8.09 | 1.2 | 4.45 | 0.463 | 0.599 | 3.32 | 5.22 | 0.775 | 5.76 | 1.36 | 4.83 |
| AGAACGAGGGCACGCTGATTTGATAGCAGAGTAG | 0.707 | 0.541 | -0.464 | 0.172 | -0.795 | 2.31 | 2.24 | 1.79 | 0.45 | 1.1 | 4.06 | 4.09 | 0.567 | -0.124 | 0.292 | 0.514 | -0.166 | 1 | -0.142 | 2.67 |
